Test results published in PubChem BioAssay AID1851 (National Center for Advancing Translational Sciences (NCATS), 2009).
In all, about 16,000 compounds went through this assay and about 5,700 (36%) were called active. Not shown: some 24% with an inconclusive outcome. The call rests on the fitted dose curve; in most records, active means well fitted curve in the direction sought with a large enough effect; inconclusive means small, poorly fitted or top-dose-only effect, or effect the other way; inactive means no such curve, though single readings can be large or run the other way. Some of the results follow.

The compounds below were run against Cytochrome P450 1A2 (Homo sapiens) (UniProt P05177) (assay: Cytochrome panel assay with activity outcomes). Settings: recombinant CYP, pro-luciferin dealkylation, luminescence, p450-cyp1a2; series mostly up to 57.1 µM; activity, negative = inhibition: at the top concentration.
Chain of Cytochrome P450 1A2 (Homo sapiens) (P05177 whole entry, looked up): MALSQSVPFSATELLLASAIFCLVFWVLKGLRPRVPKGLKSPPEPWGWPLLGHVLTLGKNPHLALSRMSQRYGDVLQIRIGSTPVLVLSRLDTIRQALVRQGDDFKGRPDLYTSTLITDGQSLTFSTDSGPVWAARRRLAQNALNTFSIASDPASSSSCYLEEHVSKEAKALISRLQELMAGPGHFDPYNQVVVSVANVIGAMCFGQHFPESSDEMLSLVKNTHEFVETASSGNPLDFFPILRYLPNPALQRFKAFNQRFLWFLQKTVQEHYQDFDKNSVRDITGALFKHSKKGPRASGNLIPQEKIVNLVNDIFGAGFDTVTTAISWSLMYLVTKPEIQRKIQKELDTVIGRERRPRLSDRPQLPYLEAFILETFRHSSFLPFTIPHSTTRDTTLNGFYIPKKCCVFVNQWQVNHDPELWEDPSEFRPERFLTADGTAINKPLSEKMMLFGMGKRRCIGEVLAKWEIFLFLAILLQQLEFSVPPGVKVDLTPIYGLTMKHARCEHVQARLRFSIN
On the % scale 0 is the no-effect control and ±100 the full control effect.

SMILES | activity, negative = inhibition | AC50
CN1CCN(NC(=O)CN2C(=O)/C(=C/c3c(Cl)cccc3Cl)SC2=S)CC1 | -7.84% (inactive) | 
FC(F)(F)c1cccc(NC(=S)Nc2cccc(Cl)c2)c1 |  | 5.01 µM (active)
CC(=O)OC[C@@H]1O[C@H](C/C=N\O[C@@H]2O[C@H](COC(C)=O)[C@@H](OC(C)=O)[C@H](OC(C)=O)[C@H]2OC(C)=O)C=C[C@@H]1OC(C)=O | -3.65% [at 11.4 µM] (inactive) | 
COc1cccc(-c2cc(NCc3ccc(OC)cc3OC)ncn2)c1 |  | 2 µM (active)
COc1ccc(COC(=O)N/N=C2/C[C@@H](O)[C@@H](O)[C@@H]3[C@@H]4C(=O)N(C(C)(C)C)C(=O)[C@H]4CC[C@@H]23)cc1 | -55.1% [at 11.4 µM] (inactive) | 
C/C(=N\NC(=S)Nc1cccc(C)c1)c1ccccc1 |  | 0.891 µM (active)
CCc1nnc(NC(=O)C2Cc3ccccc3CN2S(=O)(=O)c2ccc(C)cc2)s1 (configuration not stated) | -13.9% (inactive) | 
N#Cc1cccc(NC(=O)N2CC[C@@]3(CCCN(C(=O)c4ccncc4)C3)C2)c1 | -17.2% (inactive) | 
COc1cc([C@H](O)C(=O)O)ccc1O | -11.9% (inactive) | 
COCC(=O)N(C)c1nnc(-c2ccc([N+](=O)[O-])cc2)s1 |  | 3.16 µM (active)
COc1cccc(-c2cc(NCc3ccccc3OC)ncn2)c1 |  | 1.26 µM (active)
C=C1C(=O)O[C@@H]2[C@@H]1CC/C(C)=C\CC[C@@]1(C)O[C@H]21 | -12% (inactive) | 
COc1cc(-c2nc3ccccn3c2/N=C/c2ccccc2)ccc1O |  | 3.16 µM (active)
CCCC1(C(=O)OC)C=C2C(=C(c3ccccc3)C(=O)C2C)CN1 (configuration not stated) |  | 15.8 µM (active)
COc1cccc(C(=O)Nc2nc3c(s2)CN(C)CC3)c1 |  | 12.6 µM (active)
CO[C@H]1COC(=O)[C@@H](Cc2ccccc2)NC(=O)[C@@H](C)COC(=O)CCC[C@@H]1C | -3.47% [at 11.4 µM] (inactive) | 
O=C(O)c1nn(-c2ccccc2)nc1-c1nn(-c2ccccc2)nc1C(=O)O | -3.23% (inactive) | 
N#C/C(=C\NC(=S)c1ccncc1)c1nc2ccccc2s1 |  | 3.16 µM (active)
Cc1cccc2c1Oc1ccccc1[C@@H]2NC(=O)c1ccc([N+](=O)[O-])cc1 |  | 1 µM (active)
N[C@@H](Cc1c[nH]c2ccc([N+](=O)[O-])cc12)C(=O)O | -10.4% [at 11.4 µM] (inactive) | 
CC(C)(Oc1ccc(Cl)cc1)C(=O)Nc1ccncc1 |  | 20 µM (active)
COc1cccc(Nc2ncc3nc(-c4cccs4)c(=O)n(CCC#N)c3n2)c1 |  | 2.51 µM (active)
CC(C)(C)c1nnc(NC(=O)c2cc(-c3ccccc3)nc3ccccc23)s1 | -27.9% (inactive) | 

SMILES | activity, negative = inhibition | AC50
Cc1[nH]nc(-c2ccc(O)cc2O)c1-c1ccc(Cl)cc1 |  | 2.24 µM (active)
CC(C)NC(=O)N1CCC2(CC1)CCN(C(=O)c1cccn1C)CC2 |  | inactive
CC1(C)CC(=O)C2=C(C1)N(c1ccc(F)cc1)C(N)=C(C#N)C2c1cccs1 (configuration not stated) | 8.01% (inactive) | 
CNc1cc(CS(=O)c2ccccc2)nc(-c2ccccc2)n1 (configuration not stated) |  | 14.1 µM (active)
Cc1ccccc1-c1nc(CS(=O)CC(=O)NCCN2CCN(Cc3ccccc3)CC2)c(C)o1 (configuration not stated) | -37.3% (inactive) | 
C[C@H](NC(=O)Cn1cncn1)c1ccccc1 | -3.83% (inactive) | 
Cc1cc(=O)[nH]c(SCC(=O)Nc2nc3c(s2)CCCC3)n1 |  | 12.6 µM (active)
O=C(O)/C=C\c1cnc[nH]1 | -4.95% (inactive) | 
COc1ccc(C[N+](C)(C)N)cc1OC | -11.5% [at 11.4 µM] (inactive) | 
c1ccc2c(c1)c1ccccc1n2Cn1c2ccccc2c2ccccc21 |  | 0.251 µM (active)
CC(C)NC[C@@H](O)c1ccc(O)c2ncccc12 | -12.1% [at 2.29 µM] (inactive) | 
COc1ccc(CN2CCN(C(=O)CC(C)C)CC2)c(OC)c1OC | 23.3% (inactive) | 
Cc1ccc(C(CC(N)=O)c2ccco2)cc1 (configuration not stated) | -5.6% (inactive) | 
COC(=O)c1ccc(C(=O)OC)c(NC(=S)N2CCN(c3ccccc3)CC2)c1 |  | 4.47 µM (active)
CN1CCN(c2ncnc3ccc(-c4ccccc4Cl)cc23)CC1 |  | 1.58 µM (active)
Cc1cccc([C@@H]2CN(C)CCc3c2cc(O)c(O)c3Cl)c1 | -2.57% (inactive) | 
CCOc1ccc(/C=C/C2=Cc3c(sc(NC(=O)CSc4n[nH]c(N)n4)c3C#N)C(C)(C)C2)cc1 | -14.8% (inactive) | 
Cc1ccc(N[C@H](c2ccccc2)c2ccc3cccnc3c2O)cc1 | -24.5% [at 2.29 µM] (inactive) | 
CCc1cccc2c(-c3ccccc3)c3c(nc12)OCC3 |  | 0.316 µM (active)
CCc1n[nH]c(=S)n1/N=C/c1ccc2c(c1)OCO2 |  | 2.24 µM (active)
O=C(Oc1ccccc1)N1CCC2(CC1)CN(c1ccncc1)C2 | 0.506% (inactive) | 
CCOc1ccccc1CNCCN1CCOCC1 | 2.73% (inactive) | 
Cc1ccc(C(c2ccc(C)o2)c2cccc([N+](=O)[O-])c2O)o1 |  | 11.2 µM (active)

SMILES | activity, negative = inhibition | AC50
Cc1cnc(CNc2cc(-c3ccc(C(=O)N(C)C)cc3)ncn2)cn1 | -0.907% (inactive) | 
O=C1CN2CCN(CC2)CC(=O)Nc2ccc(cc2)S(=O)(=O)c2ccc(cc2)NC(=O)CN2CCN(CC2)CC(=O)Nc2ccc(cc2)S(=O)(=O)c2ccc(cc2)N1 | -13.1% [at 11.4 µM] (inactive) | 
CC(C)=CCC/C(C)=C/CO/N=C1/C[C@@H](O)[C@@H](O)[C@@H]2[C@H]3C(=O)N(c4ccc(F)cc4F)C(=O)[C@@H]3CC[C@H]12 | -0.361% [at 11.4 µM] (inactive) | 
Cc1cnnn1-c1ccc(C(=O)CCl)cc1 |  | 2.82 µM (active)
CN1CCN(c2ncc3nc(CCc4ccccc4)c(=O)n(Cc4cccs4)c3n2)CC1 |  | 15.8 µM (active)
Cc1[nH]c2ccccc2c1C(c1ccccn1)N1CCC(C)CC1 (configuration not stated) | -17.7% (inactive) | 
COCC(=O)N1CCC2(CC1)CN(C(c1ccccc1)c1ccccc1)C2 | -6.23% (inactive) | 
Cc1snc(SCC(=O)N/N=C(\N)COc2cccc(C(F)(F)F)c2)c1C#N |  | 12.6 µM (active)
Cc1ccc(NC(=O)N/C=C/c2ccc(Cl)cc2)cc1 | -22.5% (inactive) | 
c1ccc(-c2cccc(N3CCC4(CCNCC4)CC3)c2)cc1 |  | 15.8 µM (active)
NC(N)=N/N=C\c1ccc(O)c(C(=O)O)c1 | -11.9% [at 2.29 µM] (inactive) | 
COc1cccc(NC(=O)COC(=O)c2c3c(nc4ccccc24)CCC(C)C3)c1 (configuration not stated) |  | 2.51 µM (active)
O=C(NCCc1ccccc1)c1noc2c1CCc1ccccc1-2 |  | 1.26 µM (active)
CCc1ccccc1OC[C@@H](O)CN[C@H]1CCCc2ccccc21 |  | 12.6 µM (active)
O=C(O)/C=C\C(=O)Nc1cccc2c1-c1ccccc1C2=O |  | 2.51 µM (active)
COc1ccc(C(=O)N2CCC3(CCCN(Cc4ccccc4)C3)CC2)cc1 | 7.68% (inactive) | 
c1ccc2cc(-c3cc(-c4cc(-c5ccc6ccccc6c5)on4)no3)ccc2c1 |  | 1.58 µM (active)
Fc1ccc(C2CC(c3ccco3)=NN2c2ccccc2)cc1 (configuration not stated) |  | 1.12 µM (active)
CC(C)=NOCc1ccc(-c2cn([C@@H]3COC[C@@H]3O)nn2)cc1 | -5.29% [at 11.4 µM] (inactive) | 
CC(/C=N/n1c(-c2cccnc2)n[nH]c1=S)=C\c1ccccc1 |  | 0.141 µM (active)
Cc1cnc(CNc2ncncc2-c2ccccc2C)cn1 |  | 25.1 µM (active)
NC(=O)N1c2ccccc2C=Cc2ccccc21 |  | inactive
CC1(C)OC[C@@H]2O[C@H](n3cnc4c(N)nc(Cl)nc43)[C@@H](OS(C)(=O)=O)[C@@H]2O1 | -14.5% [at 2.29 µM] (inactive) | 

SMILES | activity, negative = inhibition | AC50
COc1ccc(CNc2ncnc3ccc(-c4ccccc4OC)cc23)c(OC)c1 |  | 3.16 µM (active)
CN(C)C(=O)c1ccc(-c2ccc3ncnc(NCc4ccccc4)c3c2)cc1 |  | 15.8 µM (active)
CC1CC(C)CN(C(=O)CSc2nnc(CSc3ncccn3)n2C)C1 (configuration not stated) | -0.204% (inactive) | 
CC[C@H]1CC[C@H]2[C@@H]3CC=C4C[C@H](OC(C)=O)[C@@H](N)C[C@@]4(C)[C@H]3CC[C@@]12C | -5.9% [at 11.4 µM] (inactive) | 
CCOC(=O)/C(C(N)=NCCCO)=C(/O)c1ccccc1 | -29.7% (inactive) | 
COc1ccc(C2(C(=O)N3CCOCC3)CCCC2)cc1 | -1.36% (inactive) | 
Cc1cc(=O)oc(C)c1C(=O)Nc1ccc(Cl)cn1 | -24.2% (inactive) | 
CCOc1ccccc1NC(=O)CCC(=O)O | 0.745% (inactive) | 
Cc1ccc(S(=O)(=O)N[C@@H]2COC(=O)C/C=C\[C@H](C)COC(=O)N[C@@H](C)C(=O)C/C=C\[C@H]2C)cc1 | -0.145% [at 11.4 µM] (inactive) | 
C=CC[C@@H]1C=C[C@H](O/N=C\[C@@H](C)[C@H](OCc2ccccc2)C(C)C)[C@H](CO)O1 | 9.01% [at 11.4 µM] (inactive) | 
CSc1c(-c2ccccc2)nc2ccccc2c1C(=O)O | 10.1% (inactive) | 
O=c1c(-c2ccccc2)nc2cnc(N3CCOCC3)nc2n1C[C@H]1CCCO1 |  | 3.16 µM (active)
CO/N=C(/C)CCC(=O)OC[C@@H]1O[C@H](C#Cc2ccccc2)C=C[C@@H]1Oc1ccc(C)cc1 | -10.1% [at 11.4 µM] (inactive) | 
COc1ccc(CNc2cc(-c3cccnc3)ncn2)c(OC)c1 |  | 1.26 µM (active)
CCc1c(C)nc(N)n2c(SCC(=O)Nc3ccccc3)nnc12 | -17.2% (inactive) | 
CCCCN1CCCC[C@H]1C(=O)Nc1c(C)cccc1C |  | 5.01 µM (active)
CCOC(=O)c1c(C)nc2c(c1-c1ccccc1)C(=O)CCC2 |  | 0.282 µM (active)
COc1cccc(-c2cc3nc(-c4ccccc4)cc(N4CCC5(CC4)OCCO5)n3n2)c1 |  | 0.251 µM (active)
CC(=O)c1cccc(NC(=O)CCC2CCCC2)c1 |  | 3.55 µM (active)
CC(=O)OC[C@@H]1O[C@@H](O/N=C2/C[C@@H](O)[C@@H](O)[C@@H]3[C@@H]4C(=O)N(C[C@@H]5CCCO5)C(=O)[C@H]4CC[C@H]23)[C@H](OC(C)=O)[C@H](OC(C)=O)[C@@H]1OC(C)=O | -5.84% [at 11.4 µM] (inactive) | 
O=C(c1cnccn1)N1CCC2(CCCN(c3cccc(-c4ccccc4)c3)C2)CC1 |  | 20 µM (active)
Cc1noc(C)c1COc1cccc(C(=O)OCC(=O)N2CC(=O)Nc3ccccc32)c1 |  | 25.1 µM (active)
O=C(NCCN1CCOCC1)c1nn2c(c1Cl)NC(c1ccccc1)CC2C(F)(F)F (configuration not stated) | 0.473% (inactive) | 
